RORgamma inh = blocks mouse ROR gamma transcriptional activity | P51450 | Drosophila S2 Gal4-RORgamma UAS-luciferase reporter, 20 h | Potency, µM (highest dose often 53.6 µM), inactives show top-dose activity change, negative = inhibition, hits mostly inhibitors | 5.4% of 310,000 active | AID 2551; further: potency means the concentration at half of the fitted maximal effect; on the % scale 0 is the no-effect control and ±100 the full control effect; nearly all actives have a fitted effect of over 60% in size
Target sequence (P51450 whole entry, looked up, the tested form may be a part): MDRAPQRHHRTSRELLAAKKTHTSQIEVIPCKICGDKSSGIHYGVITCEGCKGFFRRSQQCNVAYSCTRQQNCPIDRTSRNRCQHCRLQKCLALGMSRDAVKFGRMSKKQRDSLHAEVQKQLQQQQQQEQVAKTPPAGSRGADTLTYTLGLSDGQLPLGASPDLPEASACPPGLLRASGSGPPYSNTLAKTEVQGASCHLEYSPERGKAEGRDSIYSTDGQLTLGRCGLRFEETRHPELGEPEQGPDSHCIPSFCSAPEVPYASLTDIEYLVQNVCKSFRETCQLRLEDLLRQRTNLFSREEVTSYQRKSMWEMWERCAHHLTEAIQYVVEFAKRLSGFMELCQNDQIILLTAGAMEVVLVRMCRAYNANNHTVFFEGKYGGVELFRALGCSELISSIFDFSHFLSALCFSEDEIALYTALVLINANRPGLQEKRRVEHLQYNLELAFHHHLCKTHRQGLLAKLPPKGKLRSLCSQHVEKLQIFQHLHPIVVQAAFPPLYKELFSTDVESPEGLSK
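Schneider cells (Drosophila), stable Gal4 DBD–ROR gamma + UAS-luc; 1 hr cmpd preincubation; Cu2+ induction 700 uM final; 20 hr ambient; luminescence.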
SW480 rerep = inducers of DNA re-replication in SW480 colon cancer cells; 1.8% of 340,000 active; SW480 DNA re-replication, Hoechst DNA content imaging, 48 h; Potency, µM (series often up to 46.1 µM), without a hit: at the top dose re-replication activation, actives largely listed as activators; further: potency means the concentration at half of the fitted maximal effect; % of control where 0% means no effect; nearly all actives have a fitted effect of over 55% in size
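250 cells/well; 23 nL cpd via pin tool; 48 hr, 37 C, 5% CO2; Hoechst 40 min; imager read of total nuclear intensity, ex 405/em 500-530 nm.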
Giardia killer = kills Giardia lamblia. Giardia lamblia trophozoite viability. activity change, % at 7.66 µM, hits read low. 0.15% of 340,000 active. AID 540267; in the data active means activity change below about -80%; inconclusive means between about -30% and that limit;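 further: parasites exposed to compound for two days anaerobically before the ATP read; on the % scale 0 is the no-effect control and ±100 the full control effect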
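Anaerobic 48 hrs incubation at 37 deg C of 100 trophozoites/well with test compounds; ATPLite 1-Step luminescence, 15-30 min RT, reports cellular ATP as viability.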
Chronic BCR inh = blocks chronic active B-cell receptor signaling | ABC-DLBCL IkBa-CBG/CBR reporter, luminescence ratio, 4 h | Potency, µM (series often up to 46.1 µM), for the others: at the highest dose activity change, negative = inhibition, actives largely listed as inhibitors | 0.05% of 340,000 active; active means well fitted inhibition curve with a large enough effect in the signal ratio, with a control signal flat, not every such curve was filed as active; inconclusive means small, poorly fitted or top-dose-only effect, or effect the other way, or a change in a side signal; the % refers to the signal ratio;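 further: potency means the concentration at half of the fitted maximal effect; plate controls were basal doxycycline-induced cells for no effect and cells given 10 µM MG132 for full effect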
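TMD8 ABC-DLBCL cells carrying doxycycline-inducible green luciferase fused to IkappaBalpha plus unfused red luciferase were exposed to compounds (up to 46 uM) for 4 hrs at 37C. Activity came from the overlap-corrected green/red luminescence ratio.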
MCF10A rereplic = induces DNA re-replication in MCF 10a normal breast cells | MCF 10A DNA re-replication, Hoechst nuclear intensity, 48 h | Potency, µM (series often up to 46.1 µM), for inactives: at the top dose activity, positive = re-replication, most hits filed as activators | 2.9% of 350,000 active; further: potency means the concentration at half of the fitted maximal effect; % of control where 0% means no effect; nearly all actives have a fitted effect of over 50% in size
Gal4-VP16 FLuc = inhibits Gal4-VP16 luciferase reporter, ROR gamma counter-screen; Drosophila S2 Gal4-VP16 UAS-luciferase, luminescence, 20 h; Potency, µM (highest dose often 53.6 µM), without a hit: at the top dose activity, negative = inhibition, actives largely listed as inhibitors; 3.5% of 310,000 active;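 further: Gal4-VP16 expression switched on by copper sulfate through the metallothionein promoter; potency means the concentration at half of the fitted maximal effect; on the % scale 0 is the no-effect control and ±100 the full control effect; nearly all actives have a fitted effect of over 50% in size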
Active calls of the source: *; [ ] = remark or other dose. The list is not random: actives were taken first. Their share in the collection is about 8.3%. Unless noted, the call rests on the fitted dose curve; in most records, active means well fitted curve in the direction sought with a large enough effect; inconclusive means small, poorly fitted or top-dose-only effect, or another doubt; inactive means no such curve, though single readings can be large; an effect the other way counts as inactive or inconclusive.

Results for CCCCNC(=S)N/N=C/c1cc(C)ccc1C ?
RORgamma inh: 1.8µM*; SW480 rerep: 17%; Giardia killer: 1; Chronic BCR inh: inconclusive; MCF10A rereplic: 13%; Gal4-VP16 FLuc: 3.2µM*

Results for CCc1ccc(-c2nc(CN3CCC(C(=O)NCc4ccccc4OC)CC3)c(C)o2)cc1 ?
RORgamma inh: inconclusive; SW480 rerep: inconclusive; Giardia killer: 1; Chronic BCR inh: -3%; MCF10A rereplic: inconclusive; Gal4-VP16 FLuc: 20µM*

What do the screens show for `Cc1onc(-c2ccccc2)c1C(=O)NNC(=S)NC(=O)/C=C/c1cccs1`?
RORgamma inh: 3.5µM*; SW480 rerep: -2%; Giardia killer: 13; Chronic BCR inh: -7%; MCF10A rereplic: inconclusive; Gal4-VP16 FLuc: 4.5µM*

What do the screens show for `CCCCn1c(-c2csc(CCC)c2)n[nH]c1=S`?
RORgamma inh: 36%; SW480 rerep: -9%; Giardia killer: -1; Chronic BCR inh: inconclusive; MCF10A rereplic: -32%; Gal4-VP16 FLuc: 1%

What do the screens show for `Cc1nc(N2CCCCC2C)c2c(C)c(C(=O)Nc3cccc(C(F)(F)F)c3)sc2n1` (configuration not stated)?
RORgamma inh: -7%; SW480 rerep: 27%; Giardia killer: 2; Chronic BCR inh: 14%; MCF10A rereplic: 18µM*; Gal4-VP16 FLuc: 6%

What do the screens show for `Cc1cc(C(=O)O)ccc1[C@H](N)C(=O)O`?
RORgamma inh: -13%; Gal4-VP16 FLuc: -4%

What do the screens show for `CCC/C=N/NC(=O)c1[nH]c2c([N+](=O)[O-])cccc2c1C`?
RORgamma inh: inconclusive; SW480 rerep: 18µM*; Giardia killer: 4; Chronic BCR inh: inconclusive; MCF10A rereplic: 6.5µM*; Gal4-VP16 FLuc: -28%

How did O=C(Nc1nc(NC(=O)c2ccco2)n(-c2ccccc2)n1)c1ccccc1 do in these assays?
RORgamma inh: 0.89µM*; SW480 rerep: -4%; Giardia killer: -3; Chronic BCR inh: -23%; MCF10A rereplic: inconclusive; Gal4-VP16 FLuc: 1.3µM*

What do the screens show for `CN(C)c1ccc(/C=N/NC2=NS(=O)(=O)c3ccccc32)cc1`?
RORgamma inh: 4µM*; SW480 rerep: 0%; Giardia killer: 6; Chronic BCR inh: 0%; MCF10A rereplic: -2%; Gal4-VP16 FLuc: 5.6µM*

What do the screens show for `COc1ccc(NC(=O)Cn2c(C)cc(=O)c3ccccc32)cc1`?
RORgamma inh: 14%; SW480 rerep: inconclusive; Giardia killer: 4; Chronic BCR inh: -5%; MCF10A rereplic: 26%; Gal4-VP16 FLuc: inconclusive

How did Cc1cc2nc(/C=C/c3cccnc3)[nH]c2cc1C do in these assays?
RORgamma inh: inconclusive; SW480 rerep: inconclusive; Giardia killer: 6; Chronic BCR inh: inconclusive; MCF10A rereplic: inconclusive; Gal4-VP16 FLuc: -4%

How did Cc1cc(O)c(Oc2cc(C)cc(O)c2O)c(O)c1 do in these assays?
RORgamma inh: 18µM*; SW480 rerep: 18µM*; Giardia killer: -18; Chronic BCR inh: 17%; MCF10A rereplic: 30%; Gal4-VP16 FLuc: inconclusive

How did CC(=O)N(C)C1=C(N2CCOCC2)C(=O)c2ccccc2C1=O do in these assays?
RORgamma inh: 8.9µM*; SW480 rerep: inconclusive; Giardia killer: -26; Chronic BCR inh: inconclusive; MCF10A rereplic: 0.73µM*; Gal4-VP16 FLuc: inconclusive

How did NC(N)=N/N=C/c1ccc(OCc2ccc(Cl)cc2)cc1 do in these assays?
RORgamma inh: inconclusive; SW480 rerep: -3%; Giardia killer: -1; Chronic BCR inh: -14%; MCF10A rereplic: 1%; Gal4-VP16 FLuc: 7.1µM*

What do the screens show for `CCC(C)Nc1nc(CN2CCOCC2)nc2sc3c(c12)CCC3` (configuration not stated)?
RORgamma inh: 11µM*; SW480 rerep: -20%; Giardia killer: -3; Chronic BCR inh: inconclusive; MCF10A rereplic: 13%; Gal4-VP16 FLuc: inconclusive

Results for CC(=O)c1c(C)[nH]c(-c2ccccc2)c1C ?
RORgamma inh: -20%; SW480 rerep: -2%; Giardia killer: 8; Chronic BCR inh: inconclusive; MCF10A rereplic: 3%; Gal4-VP16 FLuc: inconclusive

Results for COc1cc(Br)cc(/C=N/NC(=O)Cc2ccc(C(F)(F)F)cc2[N+](=O)[O-])c1O ?
RORgamma inh: 0.14µM*; SW480 rerep: 24%; Giardia killer: -7; Chronic BCR inh: inconclusive; MCF10A rereplic: inconclusive; Gal4-VP16 FLuc: 0.35µM*

How did O=C(N/N=C/c1ccc(Br)s1)c1ccc([N+](=O)[O-])cc1 do in these assays?
RORgamma inh: 0.45µM*; SW480 rerep: 16%; Giardia killer: 1; Chronic BCR inh: inconclusive; MCF10A rereplic: -2%; Gal4-VP16 FLuc: 0.63µM*

What do the screens show for `Nc1c(-c2ccccc2)cnc2c(-c3ccccc3)cnn12`?
RORgamma inh: 6.3µM*; SW480 rerep: 6%; Giardia killer: inconclusive; Chronic BCR inh: inconclusive; MCF10A rereplic: 3%; Gal4-VP16 FLuc: 7.1µM*

Results for O=C(O)Cn1cc(C(=S)N2CCOCC2)c2ccccc21 ?
RORgamma inh: -15%; SW480 rerep: -3%; Giardia killer: 11; Chronic BCR inh: inconclusive; MCF10A rereplic: 1%; Gal4-VP16 FLuc: 0%

What do the screens show for `Cc1cc(C)n(CCc2nc(-c3ccc(C)o3)cs2)n1`?
RORgamma inh: inconclusive; SW480 rerep: 3%; Giardia killer: 2; Chronic BCR inh: inconclusive; MCF10A rereplic: 26%; Gal4-VP16 FLuc: 11µM*

How did Cc1nnc(SC(C(=O)Nc2ccc(Cl)c([N+](=O)[O-])c2)c2ccccc2)[nH]c1=O (configuration not stated) do in these assays?
RORgamma inh: 2%; SW480 rerep: -10%; Giardia killer: 13; Chronic BCR inh: 1%; MCF10A rereplic: 2%; Gal4-VP16 FLuc: 4%

What do the screens show for `Cc1cc(C)c(S(=O)(=O)Nc2cccc(S(=O)(=O)NC3=NCCC3)c2)c(C)c1`?
RORgamma inh: 19%; SW480 rerep: inconclusive; Giardia killer: -1; Chronic BCR inh: 0%; MCF10A rereplic: inconclusive; Gal4-VP16 FLuc: 3%

Results for O=C(N/N=C/c1ccccc1C(=O)O)c1ccccc1Br ?
RORgamma inh: 17%; SW480 rerep: 1%; Giardia killer: -5; Chronic BCR inh: inconclusive; MCF10A rereplic: 14%; Gal4-VP16 FLuc: 9%

What do the screens show for `O=C(CSc1nnc(-c2ccc(C(F)(F)F)cn2)s1)c1ccc(Cl)cc1`?
RORgamma inh: 7%; SW480 rerep: -7%; Giardia killer: 13; Chronic BCR inh: 1%; MCF10A rereplic: 0%; Gal4-VP16 FLuc: -6%

What do the screens show for `C[C@H]1CN=C(Nc2ccccc2)N1CCc1ccccc1`?
SW480 rerep: -3%; Giardia killer: 11; Chronic BCR inh: -1%; MCF10A rereplic: -34%

Assay outcomes (PubChem)
